VDR inh: Inhibitors of the vitamin D receptor (VDR): qHTS; Vitamin D3 receptor (Homo sapiens), P11473; VDR-SRC2-3 peptide fluorescence polarization, 2 h; Potency, µM, usual class: inhibitors; 400,000 tested, 0.93% active; AID 504847, 2011
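Reagent solutions, kept cold and dark, are dispensed first; compounds are then pinned in at 23 nl, plates briefly spun, and incubated 2 h at ambient temperature. Inhibition of VDR–SRC2-3 peptide binding is read by fluorescence polarization.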
TDP1 inh: qHTS Assay for Inhibitors of Tyrosyl-DNA Phosphodiesterase (TDP1); Tyrosyl-DNA phosphodiesterase 1 (Homo sapiens), Q9NUW8; recombinant TDP1, AlphaScreen DNA substrate cleavage; Potency, µM (highest dose often 130 µM), usual class: inhibitors; 350,000 tested, 0.28% active; AID 485290, 2010; also: nearly all actives have a fitted effect of over 40% in size
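Signal: AlphaScreen proximity between streptavidin donor and anti-FITC acceptor beads on intact substrate. Reaction: Tdp1 1 nM, substrate 15 nM final, 5 min RT after 15 min compound preincubation.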
PLK1 PBD inh: qHTS for Inhibitors of PLK1-PDB (polo-like kinase 1 - polo-box domain): Primary Screen. Serine/threonine-protein kinase PLK1 (Homo sapiens), P53350. Plk1 PBD binding of FITC phosphopeptide, fluorescence polarization. Potency, µM, usual class: inhibitors. 360,000 tested, 2.8% active; also: series mostly up to about 57 µM; nearly all actives have a fitted effect of over 65% in size
DT40 TDP1 no CPT: qHTS for Inhibitors of human tyrosyl-DNA phosphodiesterase 1 (TDP1): qHTS in cells in absence of CPT; DT40 Tdp1-/- hTDP1 cells, no CPT, ATP luminescence, 48 h; Potency, µM (titrated, usually from 46.2 µM), most hits filed as inhibitors; 420,000 tested, 15% active; AID 686978, 2013; also: nearly all actives have a fitted effect of over 55% in size
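Cells were dispensed at 400 per well, compounds added by pin tool, plates incubated ≥48 hr at 37 °C, then CellTiter-Glo added for 30 min at room temperature before luminescence reading. Line: DT40 Tdp1-/- complemented with hTDP1; camptothecin omitted.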
TDP1 cell CPT: qHTS for Inhibitors of human tyrosyl-DNA phosphodiesterase 1 (TDP1): qHTS in cells in presence of CPT. chicken DT40 Tdp1-/-;hTDP1 cells + 20 nM CPT, ATP luminescence, 48 h. Potency, µM (top dose mostly 46.2 µM), actives largely listed as inhibitors. 420,000 tested, 12% active; also: nearly all actives have a fitted effect of over 55% in size
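Chicken DT40 Tdp1-/- cells complemented with human TDP1, 400 cells/well, exposed to compounds plus 20 nM camptothecin for at least 48 h at 37 C; viability read as ATP content by CellTiter-Glo luminescence.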
KAT2A inh: qHTS Assay for Inhibitors of GCN5L2; GCN5L2 HAT assay, ThioGlo1 CoA-SH fluorescence; Potency, µM (doses to about 58.9 µM), usual class: inhibitors; 390,000 tested, 0.21% active
Target sequence (Q92830 whole entry, looked up): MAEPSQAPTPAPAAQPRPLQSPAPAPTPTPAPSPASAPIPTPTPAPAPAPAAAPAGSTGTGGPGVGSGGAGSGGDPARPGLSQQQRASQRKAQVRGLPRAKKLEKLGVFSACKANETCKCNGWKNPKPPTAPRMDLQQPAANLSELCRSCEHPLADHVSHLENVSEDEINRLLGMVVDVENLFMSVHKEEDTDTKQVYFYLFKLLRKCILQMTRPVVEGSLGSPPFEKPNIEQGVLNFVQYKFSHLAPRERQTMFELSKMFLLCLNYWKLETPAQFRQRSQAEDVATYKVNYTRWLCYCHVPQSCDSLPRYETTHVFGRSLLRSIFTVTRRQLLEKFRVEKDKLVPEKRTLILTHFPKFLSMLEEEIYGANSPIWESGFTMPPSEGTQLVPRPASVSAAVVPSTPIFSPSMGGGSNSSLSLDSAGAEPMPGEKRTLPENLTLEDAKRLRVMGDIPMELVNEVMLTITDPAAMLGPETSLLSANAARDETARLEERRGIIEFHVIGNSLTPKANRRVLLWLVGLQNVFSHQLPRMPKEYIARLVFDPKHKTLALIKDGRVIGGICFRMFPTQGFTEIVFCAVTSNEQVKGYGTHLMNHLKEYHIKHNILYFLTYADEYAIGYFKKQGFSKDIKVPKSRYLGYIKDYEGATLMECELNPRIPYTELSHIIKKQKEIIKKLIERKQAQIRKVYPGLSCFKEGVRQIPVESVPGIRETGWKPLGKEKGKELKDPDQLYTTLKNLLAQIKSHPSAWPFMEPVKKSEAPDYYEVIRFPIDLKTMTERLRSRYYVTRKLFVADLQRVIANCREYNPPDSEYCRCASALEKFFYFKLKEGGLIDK
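qHTS, 1536-well. 20nM enzyme, pH 7.5 HEPES/EDTA/Tween-20 buffer; 15 min compound preinc., RT. Start: 75uM H3(1-25), 70uM AcCoA, 50uM ThioGlo1. Read Ex340/Em540 at t=0 (autofluorescence flag) and t=20 min.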
Hits are given with their value; - = inactive; ? = inconclusive; . = no result shown; [ ] = remark or other dose. This is a sample that favours compounds with a hit; in the whole collection about 18% have one here. Calls follow the shape of the dose curve; as a rule, active = well fitted curve in the direction sought with a large enough effect; inconclusive = small, poorly fitted or top-dose-only effect, or another doubt; inactive = no such curve, though single readings can be large; an effect the other way counts as inactive or inconclusive.

SMILES	VDR inh	TDP1 inh	PLK1 PBD inh	DT40 TDP1 no CPT	TDP1 cell CPT	KAT2A inh
COc1ccc(-n2nnnc2/C=C\Nc2ccccc2C(=O)c2ccccc2)cc1	-	-	-	5.8µM	7.3µM	-
CC(C)NC(=O)C(C)Oc1ccc(S(=O)(=O)NCc2ccc3c(c2)OCO3)cc1 (stereo not given)	-	.	-	-	-	-
c1ccc(-c2ccc(N3CC4(CCNCC4)C3)cc2)cc1	-	.	.	2.6µM	4.1µM	-
Cc1ccc(C)c(OCC(=O)Nc2ccc(S(=O)(=O)Nc3onc(C)c3C)cc2)c1C	-	.	.	-	-	-
CCOC(=O)[C@]12CCCC=C1N(CCC1=CCCCC1)C(=O)[C@H](CC(=O)NCC1CCCCC1)C2	.	.	-	?	?	.
Cc1ccc(-c2nnc3n2N=C(c2ccccc2Br)CS3)cc1	-	-	-	8.2µM	11.6µM	-
CC(=O)Nc1ccc(C(=O)Nc2cccc(S(=O)(=O)N(C)c3ccccc3)c2)cc1	-	-	-	?	18µM	-
CC(=O)N/N=C/c1ccc(OCCOc2ccc(Br)cc2)cc1	-	-	-	-	-	-
COc1cc(OC)c(/C=C/c2ccc3ccccc3[n+]2C)c(OC)c1	.	.	.	0.1µM	0.1µM	.
Cc1ccc2[nH]cc(C(c3ccccc3)c3ccc(Cl)s3)c2c1 (stereo not given)	-	-	.	14.6µM	?	-
Cc1ccc(S(=O)(=O)c2nc(-c3ccccc3)oc2N2CCCC2)cc1	?	?	-	-	-	-
CC(=O)c1cc(C)oc1C	.	-	.	.	.	.
Cc1ccc2[nH]c3c(c2c1)CN(C(=O)CN1CCCc2ccccc21)CC3	-	-	-	?	23.1µM	-
COc1ccc(C(C)(O)c2nc(-c3ccccc3OC)cs2)cc1 (stereo not given)	.	.	-	13µM	9.2µM	.
CCc1ccc(-c2cc(C)no2)cc1S(=O)(=O)N1CCN(c2cccc(C)c2C)CC1	-	-	-	?	23.1µM	-
CC1(C(=O)NC(=S)NNC(=O)c2ccncc2)CCCCC1	-	-	-	16µM	13µM	-
Cc1cccc(C)c1NC(=O)CSc1nnc(-c2ccoc2C)n1CCc1ccccc1	-	-	-	-	-	-
O=C(NCc1ccccc1)c1cccc2c(-c3ccc(F)c(F)c3)coc12	.	.	-	?	?	.
C[C@@H](c1ccccc1)N1C(=O)[C@H]2[C@H]3[C@H](O)[C@H](O)C/C(=N/NC(=O)OCc4ccccc4)[C@H]3CC[C@@H]2C1=O	.	-[21 µM]	.	.	.	.
Cc1ccc(C)c(N=Nc2nc3ccccc3n2C)c1	-	-	-	3.55µM	5.8µM	-
COc1ccc(CCNC(=O)COc2ccc(-c3ccccc3)cc2)cc1OC	-	-	-	-	-	-
C[C@@H]1CC[C@]2(C(=O)O)CC[C@]3(C)C(=CCC4[C@]56CC[C@@](O)(OC5)C(C)(C)C6CC[C@]43C)C2[C@H]1C (stereo not given in full)	-	.	?	18µM	13µM	-
O=S(=O)(c1ccc(Br)cc1Cl)N1CCN(CCO)CC1	-	-	-	-	-	-
COc1ccc(NCc2cc3ccccc3[nH]c2=O)cc1	-	-	-	?	?	-
Cc1ccc(S(=O)(=O)N(C)c2ccc(C(=O)NCC(c3ccccc3)N3CCCC3)cc2)cc1 (stereo not given)	.	.	-	20.6µM	?	.
Cc1cc(NC(=O)c2cccs2)n(-c2nc3ccccc3[nH]2)n1	-	-	-	20.6µM	?	-

Bioassay records from PubChem.
